PubChem BioAssay (NCATS)
Inconclusive results are not listed. Activity calls are given as the source filed them. Calls follow the shape of the dose curve; as a rule, active = well fitted curve in the direction sought with a large enough effect; inconclusive = small, poorly fitted or top-dose-only effect, or another doubt; inactive = no such curve, though single readings can be large; an effect the other way counts as inactive or inconclusive.

Legend:
[1] = Quantitative High-Throughput drug screen in 47 multiple myeloma cell lines against the NCATS MIPE library collection: AMO1_DSMZ cell viability assay (AID 1918927; also: nearly all actives have a fitted effect of over 30% in size; also: potency is read from the fitted curve at half-maximal effect)
Summary of the method: (§1)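 Luminescent ATP measurement with CellTiter-Glo gives viability, scaled between DMSO-only wells (100%) and media-only wells (0%). Cells, 500 per well, faced library compounds for 48 hours at 37C.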

[2] = Quantitative High-Throughput drug screen in 47 multiple myeloma cell lines against the NCATS MIPE library collection: ARP1_JJKsccF8 cell viability assay (AID 1918928; also: nearly all actives have a fitted effect of over 40% in size; also: potency is read from the fitted curve at half-maximal effect)
Summary of the method: (§2)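 ATP readout (CellTiter-Glo), 48 h drug incubation, 37 °C/5% CO2, 500 cells per well; normalisation to DMSO (100%) and media-only (0%) controls.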

[3] = Quantitative High-Throughput drug screen in 47 multiple myeloma cell lines against the NCATS MIPE library collection: Karpas620_DSMZ cell viability assay (AID 1918959); also: nearly all actives have a fitted effect of over 30% in size; also: potency is read from the fitted curve at half-maximal effect
Summary of the method: (§3)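 Viability readout: CellTiter-Glo luminescence following 5 min room-temperature incubation with reagent. Prior exposure: 48 h, 37C, humidified 5% CO2, 500 cells per well.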

[4] = Quantitative High-Throughput drug screen in 47 multiple myeloma cell lines against the NCATS MIPE library collection: KHM11_PLB cell viability assay (AID 1918962); also: nearly all actives have a fitted effect of over 35% in size; also: potency is read from the fitted curve at half-maximal effect
Summary of the method: as §3

[5] = Quantitative High-Throughput drug screen in 47 multiple myeloma cell lines against the NCATS MIPE library collection: H1112_PLB cell viability assay (AID 1918967; also: nearly all actives have a fitted effect of over 30% in size; also: potency is read from the fitted curve at half-maximal effect)
Summary of the method: as §1

[6] = Quantitative High-Throughput drug screen in 47 multiple myeloma cell lines against the NCATS MIPE library collection: Karpas25_ECACC cell viability assay (AID 1918968; also: nearly all actives have a fitted effect of over 35% in size; also: potency is read from the fitted curve at half-maximal effect)
Summary of the method: as §1

[7] = Quantitative High-Throughput drug screen in 47 multiple myeloma cell lines against the NCATS MIPE library collection: KMM1_JCRB cell viability assay (AID 1918960); also: nearly all actives have a fitted effect of over 30% in size; also: potency is read from the fitted curve at half-maximal effect
Summary of the method: as §2

[8] = Quantitative High-Throughput drug screen in 47 multiple myeloma cell lines against the NCATS MIPE library collection: INA6_PLB cell viability assay (AID 1918965; also: nearly all actives have a fitted effect of over 55% in size; also: potency is read from the fitted curve at half-maximal effect)
Summary of the method: (§4)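 Approved and investigational drugs from MIPE 4.0 were added by pin tool to 500 cells per well. After 48 hours at 37C, ATP-based CellTiter-Glo luminescence indicated remaining viability.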

[9] = Quantitative High-Throughput drug screen in 47 multiple myeloma cell lines against the NCATS MIPE library collection: JJN3_DSMZ cell viability assay (AID 1918966; also: nearly all actives have a fitted effect of over 50% in size; also: potency is read from the fitted curve at half-maximal effect)
Summary of the method: as §1

[10] = Quantitative High-Throughput drug screen in 47 multiple myeloma cell lines against the NCATS MIPE library collection: KMS12PE_JCRB cell viability assay (AID 1918972); also: nearly all actives have a fitted effect of over 30% in size; also: potency is read from the fitted curve at half-maximal effect
Summary of the method: as §4

[11] = Quantitative High-Throughput drug screen in 47 multiple myeloma cell lines against the NCATS MIPE library collection: ARD_JJKsccE7 cell viability assay (AID 1918929)
Summary of the method: as §1

[12] = Quantitative High-Throughput drug screen in 47 multiple myeloma cell lines against the NCATS MIPE library collection: KMS12BM_JCRB cell viability assay (AID 1918971); also: potency is read from the fitted curve at half-maximal effect; nearly all actives have a fitted effect of over 35% in size
Summary of the method: (§5)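 Steps: seed 500 cells per well; pin-transfer MIPE 4.0 library; incubate 48 h at 37C, 5% CO2, humidified; add CellTiter-Glo, 5 min room temperature; read luminescence.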

[13] = Quantitative High-Throughput drug screen in 47 multiple myeloma cell lines against the NCATS MIPE library collection: KMS26_JCRB cell viability assay (AID 1918975); also: nearly all actives have a fitted effect of over 45% in size; also: potency is read from the fitted curve at half-maximal effect
Summary of the method: as §5

[14] = Quantitative High-Throughput drug screen in 47 multiple myeloma cell lines against the NCATS MIPE library collection: MMM1_PLB cell viability assay (AID 1918976); also: nearly all actives have a fitted effect of over 35% in size; also: potency is read from the fitted curve at half-maximal effect
Summary of the method: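 MIPE 4.0 approved/investigational drugs; 500 cells/well; 48 h 37 °C humidified 5% CO2; CTG luminescence readout; DMSO = 100%, media = 0% viability.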

[15] = Quantitative High-Throughput drug screen in 47 multiple myeloma cell lines against the NCATS MIPE library collection: JIM3_ECACC cell viability assay (AID 1918963; also: nearly all actives have a fitted effect of over 35% in size)
Summary of the method: as §3

[16] = Quantitative High-Throughput drug screen in 47 multiple myeloma cell lines against the NCATS MIPE library collection: KMS20_JCRB cell viability assay (AID 1918973); also: nearly all actives have a fitted effect of over 45% in size; also: potency is read from the fitted curve at half-maximal effect
Summary of the method: as §1

[17] = Quantitative High-Throughput drug screen in 47 multiple myeloma cell lines against the NCATS MIPE library collection: JIM1_ECACC cell viability assay (AID 1918964; also: potency is read from the fitted curve at half-maximal effect)
Summary of the method: as §1

[18] = Quantitative High-Throughput drug screen in 47 multiple myeloma cell lines against the NCATS MIPE library collection: KMS27_JCRB cell viability assay (AID 1918970); also: nearly all actives have a fitted effect of over 30% in size
Summary of the method: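 ATP-based viability (CellTiter-Glo luminescence) is measured in cells treated 48 h with approved and investigational drugs at 37 °C. Controls are DMSO-only wells for full viability and media-only wells for none.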

[19] = Quantitative High-Throughput drug screen in 47 multiple myeloma cell lines against the NCATS MIPE library collection: KMS21BM_JCRB cell viability assay (AID 1918974); conditions: ATP luminescence, 48 h; viability: at 45.8 µM (top of the series); also: potency is read from the fitted curve at half-maximal effect
Summary of the method: as §1

[20] = Quantitative High-Throughput drug screen in 47 multiple myeloma cell lines against the NCATS MIPE library collection: Karpas417_ECACC cell viability assay (AID 1918961); conditions: Karpas417 myeloma viability, CellTiter-Glo ATP luminescence, 48 h; viability (% of DMSO): at 45.8 µM (top of the series); also: potency is read from the fitted curve at half-maximal effect
Summary of the method: as §4

Measured: Potency

CC(=O)OCC1=C(C(=O)O)N2C(=O)[C@@H](N)[C@@H]2SC1
inactive: [2] | [4] | [5] | [6]
active: [1] 23.5 µM | [3] 10.5 µM

O=S(=O)(F)Cc1ccccc1
active: [4] 9.35 µM | [8] 1.18 µM | [6] 2.64 µM
inactive: [1] | [2] | [3] | [7] | [9] | [5] | [10]

C=C[C@@H]1CN2CCC1C[C@H]2[C@H](O)c1ccnc2ccccc12 (stereo partly drawn)
active: [8] 20.9 µM | [5] 13.2 µM | [12] 23.5 µM | [10] 6.62 µM | [14] 7.43 µM
inactive: [1] | [11] | [3] | [13]

O=C(NCC1CCOCC1)c1cnc(Nc2ccc(Cl)cc2Cl)nc1C(F)(F)F
inactive: [7] | [13]
active: [1] 18.7 µM | [3] 5.26 µM | [8] 18.7 µM | [5] 5.9 µM | [6] 4.69 µM | [14] 20.9 µM

O=c1cccc2n1CC1CNC[C@H]2C1
inactive: [15] | [9] | [13]
active: [1] 13.2 µM | [3] 13.2 µM | [7] 11.8 µM | [8] 14.8 µM | [10] 9.35 µM | [16] 11.8 µM

C[C@]12CC[C@H](O)CC1=CC[C@H]1[C@H]3CCC(=O)[C@@]3(C)CC[C@@H]12
inactive: [2] | [15] | [18]
active: [1] 18.7 µM | [3] 16.6 µM | [17] 0.418 µM | [19] 11.8 µM | [14] 4.69 µM

Cc1[nH]nc2ccc(-c3cncc(OC[C@@H](N)Cc4c[nH]c5ccccc45)c3)cc12
active: [2] 3.32 µM | [8] 0.372 µM | [9] 0.264 µM | [5] 0.935 µM | [12] 2.64 µM | [16] 1.18 µM | [13] 1.18 µM | [14] 1.18 µM
inactive: [1] | [3] | [7] | [10]

CC(C)[C@H]1C(=O)N[C@H](CO)Cc2c[nH]c3cccc(c23)N1C
inactive: [1] | [2] | [3] | [7] | [5] | [19] | [13] | [14]

O=C(O)CNC(=O)c1c(O)c2ccccc2n(Cc2ccccc2)c1=O
inactive: [1] | [2] | [3] | [7] | [17] | [5] | [6] | [18] | [10] | [13]

Oc1ccc2c3c1O[C@H]1c4[nH]c5c(c4C[C@@]4(O)[C@@H](C2)N(CC2CC2)CC[C@]314)C[C@@]1(O)[C@H]2Cc3ccc(O)c4c3[C@@]1(CCN2CC1CC1)[C@H]5O4
inactive: [1] | [2] | [3] | [17] | [8] | [5] | [10] | [13]

CCOC(=O)c1cncn1[C@H](C)c1ccccc1
inactive: [1] | [7] | [15] | [17] | [8] | [5] | [18] | [13]
active: [12] 5.26 µM | [14] 7.43 µM

CCN(CC)C(=O)c1ccc(C2=CC3(CCNCC3)Oc3cccc(O)c32)cc1
active: [14] 10.5 µM
inactive: [1] | [3] | [8] | [5] | [16] | [13]

CCNC(=O)CC1N=C(c2ccc(Cl)cc2)c2cc(OC)ccc2-n2c(C)nnc21 (stereo not drawn)
active: [1] 10.5 µM | [20] 4.18 µM | [17] 16.6 µM | [8] 6.62 µM | [12] 16.6 µM | [10] 13.2 µM | [19] 5.9 µM | [13] 5.9 µM | [14] 16.6 µM

C[C@H]1CCCC=CC2C[C@H](O)C[C@@H]2[C@H](O)C=CC(=O)O1 (stereo partly drawn)
inactive: [2] | [20] | [8] | [9] | [5] | [6] | [16] | [13]

CN(C)[C@@H]1C(=O)C(C(N)=O)=C(O)[C@@]2(O)C(=O)C3=C(O)c4c(O)cccc4[C@@](C)(O)[C@H]3[C@H](O)[C@@H]12
inactive: [11] | [7] | [20] | [8] | [5] | [18] | [10] | [13]
active: [9] 9.35 µM | [14] 10.5 µM

C[C@]12Cc3cn[nH]c3C[C@@H]1CC[C@@H]1[C@H]2CC[C@@]2(C)[C@H]1CC[C@]2(C)O
inactive: [3] | [7] | [17] | [8] | [5] | [6] | [10] | [16]
active: [9] 14.8 µM | [12] 16.6 µM | [14] 23.5 µM
